Experimental data: PubChem BioAssay (NCATS)
“And” between values parts separate entries of the source, which are not always exact repeats. Equal entries are not always repeated. Results filed as inconclusive are left out. A call without a number means that no potency is given here. A number with no mark means an inactive call. The source made the active and inactive calls. The call rests on the fitted dose curve; in most records, active means well fitted curve in the direction sought with a large enough effect; inconclusive means small, poorly fitted or top-dose-only effect, or another doubt; inactive means no such curve, though single readings can be large; an effect the other way counts as inactive or inconclusive.

Key:
[1] = system: KB-3-1; test: Cytotoxic Profiling of Annotated Libraries Using Quantitative High-Throughput Screening (AID 1296008); conditions: Five cell lines viability, CellTiter-Glo ATP luminescence, 48-72 h; max response: active compounds read low; further: nearly all actives have a fitted effect of over 60% in size; further: potency means the concentration at half of the fitted maximal effect
Summary of the method: (§1)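 Cells exposed to compounds for 48 or 72 hr at 37 degrees Celsius. Viability read as ATP-coupled luminescence with CellTiter-Glo after 10 min at room temperature.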

[2] = system: NIH3T3; test: as above; conditions: Five cell lines viability, CellTiter-Glo ATP luminescence, 48-72 h; max response: active compounds read low
Summary of the method: as §1

[3] = system: HEK293T; test: qHTS assay to identify novel small-molecules to repurpose for Merkel cell carcinoma treatment (AID 1296009); conditions: MCC and control cell lines, CellTiter-Glo viability, 72 h; series mostly up to 44.8 µM; further: nearly all actives have a fitted effect of over 60% in size
Summary of the method: (§2)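 Cells were incubated with compound for 72 hr at 37 degree celsius before CellTiter-Glo addition. Luminescence was normalized with no-cell wells as full cytotoxicity and DMSO as baseline.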

[4] = system: C33A; test: Primary qHTS to identify gynecologic anti-cancer compounds using libraries of approved drugs and bioactive compounds (AID 1345084); conditions: Gynecologic cancer cell panel viability, ATPlite luminescence, 48 h; series mostly up to 57.5 µM; further: nearly all actives have a fitted effect of over 55% in size; further: potency means the concentration at half of the fitted maximal effect
Summary of the method: (§3)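 Cells, 1,000 per well, plated 16 h, then exposed 48 h at 37 C to compounds. Viability by ATPlite luminescence after 15 min at room temperature.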

[5] = system: CASKI; test: as above; conditions: Gynecologic cancer cell panel viability, ATPlite luminescence, 48 h; series mostly up to 57.5 µM
Summary of the method: as §3

[6] = system: Es-2; test: as above; conditions: Gynecologic cancer cell panel viability, ATPlite luminescence, 48 h; series mostly up to 57.5 µM
Summary of the method: as §3

[7] = system: HeLa; test: as above; conditions: Gynecologic cancer cell panel viability, ATPlite luminescence, 48 h; series mostly up to 57.5 µM
Summary of the method: as §3

[8] = system: Hek293T; test: as above; conditions: Gynecologic cancer cell panel viability, ATPlite luminescence, 48 h, control line for the selectivity index; series mostly up to 57.5 µM
Summary of the method: as §3

[9] = system: JEG-3; test: as above; conditions: Gynecologic cancer cell panel viability, ATPlite luminescence, 48 h; series mostly up to 57.5 µM
Summary of the method: as §3

[10] = system: OV90; test: as above; conditions: Gynecologic cancer cell panel viability, ATPlite luminescence, 48 h; series mostly up to 57.5 µM
Summary of the method: as §3

[11] = system: PA-1; test: as above; conditions: Gynecologic cancer cell panel viability, ATPlite luminescence, 48 h; series mostly up to 57.5 µM
Summary of the method: as §3

[12] = system: NIH3T3; test: qHTS assay to identify novel small-molecules to repurpose for Merkel cell carcinoma treatment (AID 1296009); conditions: MCC and control cell lines, CellTiter-Glo viability, 72 h; at 44.8 µM (top of the series) unless noted; further: nearly all actives have a fitted effect of over 60% in size
Summary of the method: as §2

[13] = system: CAOV3; test: Primary qHTS to identify gynecologic anti-cancer compounds using libraries of approved drugs and bioactive compounds (AID 1345084); conditions: Gynecologic cancer cell panel viability, ATPlite luminescence, 48 h; series mostly up to 57.5 µM; further: nearly all actives have a fitted effect of over 55% in size; further: potency means the concentration at half of the fitted maximal effect
Summary of the method: as §3

SMILES | outcome [1] | max response [2] | Potency [3] | Potency [4] | Potency [5] | Potency [6] | Potency [7] | Potency [8] | Potency [9] | Potency [10] | Potency [11] | max response [1] | outcome [2] | outcome [12] | Potency [13] | Potency [1] | Potency [2]
CCn1cc(C2=NOC(C(=O)Nc3c(C)n(C)n(-c4ccccc4)c3=O)C2)c(C)n1 (centres undefined) | inactive | 2.09% | inactive | inactive | inactive | inactive | inactive | inactive | inactive | inactive | inactive |  |  |  |  |  | 
C#C[C@]1(O)CC[C@H]2[C@@H]3CCC4=C/C(=N/O)CC[C@@H]4[C@H]3CC[C@@]21CC |  |  |  |  |  | inactive | 14.1 µM (active) | inactive | inactive | inactive |  | -19.2% and -21.5% | inactive | inactive | inactive |  | 
C[C@@H]1CCC2C(C)(C)[C@H](O)CC[C@]2(C)[C@@]12Cc1c(O)cc3c(c1O2)CN(CCO)C3=O (some centres undefined) |  | 1.6% | inactive | inactive | inactive | inactive | inactive | inactive | inactive | inactive | inactive | 3.58% |  |  |  |  | 
C=C1CCC2[C@@](C)(C=O)CCC[C@]2(C)[C@H]1CC/C(C)=C/CO (some centres undefined) |  | 1.05% | inactive | inactive | inactive | inactive | inactive | inactive | inactive | inactive | inactive | 7.89% |  |  | inactive |  | 
CNC(=O)c1ccc(Nc2ncc(C(F)(F)F)c(NCc3nccnc3N(C)S(C)(=O)=O)n2)cc1 |  |  |  |  |  | 17.8 µM (active) | 10 µM (active) | 8.91 µM (active) |  |  | 4.47 µM (active) |  |  |  |  | 11.6 µM (active) | 14.6 µM (active) and 3.71 µM (active)
O=C(/C=C/c1ccc(O)c(O)c1)OCc1ccccc1O[C@@H]1O[C@H](CO)[C@@H](O)[C@H](O)[C@H]1O |  | -4.16% | inactive | inactive | inactive | inactive | inactive | inactive | inactive | inactive | inactive | 0.279% |  |  | inactive |  | 
N#Cc1ccnc(N2C(=O)CC[C@H]2C(=O)N(c2cncc(F)c2)[C@H](C(=O)NC2CC(F)(F)C2)c2ccccc2Cl)c1 |  | -4.58% |  | inactive | inactive | inactive | inactive | inactive | inactive | inactive | inactive | 1.75% |  |  | inactive |  | 
C[C@@H]1C(=O)O[C@H]2CC34[C@H]5C[C@@H](C(C)(C)C)C36[C@@H](OC(=O)[C@@H]6O)O[C@@]4(C(=O)O5)[C@]21O (some centres undefined) |  | 1.08% | inactive | inactive | inactive | inactive | inactive | inactive | inactive | inactive | inactive | -3.91% |  |  | inactive |  | 
CON(C)C(=O)N1N=C(c2cc(F)ccc2F)S[C@@]1(CCCN)c1ccccc1 |  | -29.1% |  | inactive |  |  |  |  |  | inactive |  |  |  |  |  | 0.0082 µM (active) | 
O=C(O)C[C@H](O)C[C@H](O)/C=C/c1c(C2CC2)nc2ccccc2c1-c1ccc(F)cc1 |  |  |  |  |  |  | 8.91 µM (active) |  | inactive |  | 10 µM (active) |  |  |  |  | 4.61 µM (active) | 14.6 µM (active)
CN(C)C/C=C/C(=O)Nc1ccc(C(=O)Nc2cccc(Nc3ncc(Cl)c(-c4c[nH]c5ccccc45)n3)c2)cc1 |  |  |  |  | 0.794 µM (active) | 1.78 µM (active) | 0.891 µM (active) | 1.26 µM (active) | 3.55 µM (active) |  | 0.891 µM (active) |  |  |  |  | 0.184 µM (active) | 1.16 µM (active) and 2.09 µM (active)
c1nc(NC2CCCCCC2)c2cc(CNC[C@H]3CCCO3)sc2n1 |  | 3.78% | inactive | inactive | inactive | inactive | inactive | inactive | inactive | inactive | inactive | -9.77% |  |  |  |  | 
COC1CC(=O)C23C(=O)NC(CC(C)C)C2C(C)C(C)=CC3/C=C(\C)CCC1O (centres undefined) |  | -0.706% | inactive | inactive | inactive | inactive | inactive |  | inactive | inactive | inactive | 0.905% |  |  | inactive |  | 
CCC[C@@H]1C[C@@H](C(=O)N[C@@H]([C@H]2O[C@H](SC)[C@H](OP(=O)(O)O)[C@@H](O)[C@H]2O)[C@H](C)Cl)N(C)C1 |  |  |  | inactive | inactive | inactive | inactive | inactive | inactive | inactive | inactive | -22.3% and -12.7% and 0.837% | inactive |  | inactive |  | 
COc1cc(N2CCC(O)CC2)ccc1Nc1cc(Nc2ccccc2S(=O)(=O)C(C)C)c2cc[nH]c2n1 |  |  |  | inactive | inactive | inactive | inactive | inactive | inactive | inactive |  |  |  |  | inactive | 14.3 µM (active) | 4.67 µM (active)
